14 compounds from PubChem BioAssay (Tox21) can be followed below.

Several values for one entry are separate records, joined by “and”; a condition that tells them apart may be missing. Equal values may be shown once. Inconclusive results are not listed. A structure can be active in one record and inactive in another. Activity calls are given as the source filed them. The call rests on the fitted dose curve; in most records, active means well fitted activation curve with a large enough effect in the repeat runs; inconclusive means weak or mixed curves; inactive means no such curve, though single readings can be large or run the other way.
On the % scale 0 is the no-effect control and ±100 the full control effect; potency means the concentration at half of the fitted maximal effect.

The target in one test is Nuclear receptor subfamily 1 group I member 2 (Rattus norvegicus) (UniProt Q9R1A7). Description: Rat pregnane X receptor (rPXR) activation by small molecules, qHTS assay (AID 1346983). Further: nearly all actives have a fitted effect of over 20% in size. The settings on record: rPXR luciferase reporter cells, One-Glo luminescence, 24 h; max activation: stronger effect = higher value. In a few lines: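 Cell-based rPXR activation assay: rPXR cells, 2,000 per well, rested 5hr at 37 C, then exposed to compounds in DMSO for 24 hr at 37 C. Luciferase activity read by One-Glo luminescence after 30 min at room temperature.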
Chain of Nuclear receptor subfamily 1 group I member 2 (Rattus norvegicus) (Q9R1A7 whole entry, looked up): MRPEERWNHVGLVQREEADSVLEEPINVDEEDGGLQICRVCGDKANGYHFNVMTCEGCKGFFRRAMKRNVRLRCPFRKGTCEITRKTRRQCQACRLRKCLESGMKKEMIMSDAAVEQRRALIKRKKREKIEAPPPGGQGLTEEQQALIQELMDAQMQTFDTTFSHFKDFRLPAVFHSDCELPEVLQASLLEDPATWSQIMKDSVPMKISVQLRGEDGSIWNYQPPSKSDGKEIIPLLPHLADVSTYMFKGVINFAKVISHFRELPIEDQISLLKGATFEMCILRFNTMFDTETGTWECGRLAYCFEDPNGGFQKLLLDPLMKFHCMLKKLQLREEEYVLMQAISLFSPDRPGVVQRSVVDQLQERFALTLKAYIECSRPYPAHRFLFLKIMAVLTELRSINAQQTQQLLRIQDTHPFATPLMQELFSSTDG
(In general: qHTS replaces the single test concentration by a dilution series.)
Turning to `CC(C)N1CCN(c2ccc(OC[C@H]3CO[C@](Cn4cncn4)(c4ccc(Cl)cc4Cl)O3)cc2)CC1`, the max activation was -0.695% (inactive).
For the compound `CN1[C@@H]2CC[C@H]1CC(OC(c1ccccc1)c1ccccc1)C2` (stereo partly drawn), the max activation was -1.01% (inactive) and 0.643% (inactive) and -2.69% (inactive).
Still for that read-out and setting: next, `CN(C)CCCN1c2ccccc2C(C)(C)c2ccccc21`: -1.25% (inactive); `COc1ccc2c(c1)OC(C)(C)C(c1ccccc1)C2c1ccc(OCCN2CCCC2)cc1` (stereo not drawn): -6.65% (inactive).
The same measure, in the same setting: then `CCNC(=O)[C@@H]1CCCN1C(=O)[C@H](CCCN=C(N)N)NC(=O)[C@H](CC(C)C)NC(=O)[C@@H](Cc1c[nH]c2ccccc12)NC(=O)[C@H](Cc1ccc(O)cc1)NC(=O)[C@H](CO)NC(=O)[C@H](Cc1c[nH]c2ccccc12)NC(=O)[C@H](Cc1cnc[nH]1)NC(=O)[C@@H]1CCC(=O)N1`, with -27.8% (inactive); and `OCCN1CCN(CC/C=C2/c3ccccc3Sc3ccc(Cl)cc32)CC1`, with -1.76% (inactive); and `CC(O)[C@H]1CC[C@H]2[C@@H]3CC[C@@H]4C[C@@H](O)CC[C@]4(C)[C@H]3CC[C@]12C` (stereo partly drawn), with 2.94% (inactive).
In the case of `CN(C)CC/C=C1/c2ccccc2CSc2ccccc21`, the max activation was -3.65% (inactive).
In the case of `CCN(CC)CCOc1ccc(-c2nc3cc(Cl)ccc3s2)cc1`, the Potency was 0.794 µM (active).
In the case of `Nc1ccc(S(=O)(=O)Nc2ncccn2)cc1`, the max activation is -1.29% (inactive).
On the same count and under the same terms, then `CCC(=O)c1ccc2c(c1)N(CCCN1CCN(CCO)CC1)c1ccccc1S2`, with -17.5% (inactive); and `CN(C)CCC=C1c2ccccc2C(C)(C)c2ccccc21`, with 6.91% (inactive); and `CNC(C)CCC=C(C)C` (stereo not drawn), with 2.06% (inactive).
For the compound `C[C@]12C=CC(=O)N[C@@H]1CC[C@@H]1[C@@H]2CC[C@]2(C)[C@@H](C(=O)Nc3cc(C(F)(F)F)ccc3C(F)(F)F)CC[C@@H]12`, the max activation was -1.05% (inactive).

For the next test, the target named is Nuclear receptor subfamily 1 group I member 2 (Homo sapiens) (UniProt O75469). Description: CYP3A4 induction through human pregnane X receptor (PXR) by small molecules, qHTS assay (AID 1346984). Further: nearly all actives have a fitted effect of over 40% in size. Particulars: DPX-2 HepG2 PXR, CYP3A4-luciferin luminescence, 24 h; series mostly up to 46.1 µM; activation: at the top concentration. Summed up: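 Steps: seed DPX-2 cells, 5 hr at 37C; pin-transfer compounds; 24 hr at 37C; add Luciferin-IPA (3uM final), 3 hr at 37C; add One-Glo, 30 min RT; read luminescence.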
Regarding `CC(C)N1CCN(c2ccc(OC[C@H]3CO[C@](Cn4cncn4)(c4ccc(Cl)cc4Cl)O3)cc2)CC1`, the “activation” value was 7.58% [at 20.6 µM] (inactive).
`CN1[C@@H]2CC[C@H]1CC(OC(c1ccccc1)c1ccccc1)C2` (stereo partly drawn): the Potency entry is “inactive and 14.1 µM (active)”.
For the compound `CN(C)CCCN1c2ccccc2C(C)(C)c2ccccc21`, the Potency was 31.6 µM (active).
As to `COc1ccc2c(c1)OC(C)(C)C(c1ccccc1)C2c1ccc(OCCN2CCCC2)cc1` (stereo not drawn), the “activation” value was -4.86% (inactive).
Still for that read-out and setting: next, `CCNC(=O)[C@@H]1CCCN1C(=O)[C@H](CCCN=C(N)N)NC(=O)[C@H](CC(C)C)NC(=O)[C@@H](Cc1c[nH]c2ccccc12)NC(=O)[C@H](Cc1ccc(O)cc1)NC(=O)[C@H](CO)NC(=O)[C@H](Cc1c[nH]c2ccccc12)NC(=O)[C@H](Cc1cnc[nH]1)NC(=O)[C@@H]1CCC(=O)N1`: -18.8% (inactive).
Consider `OCCN1CCN(CC/C=C2/c3ccccc3Sc3ccc(Cl)cc32)CC1`, for which the “activation” value was 25.2% [at 20.6 µM] (inactive).
Same read-out and setting: then `CC(O)[C@H]1CC[C@H]2[C@@H]3CC[C@@H]4C[C@@H](O)CC[C@]4(C)[C@H]3CC[C@]12C` (stereo partly drawn), with -2.77% (inactive); and `CN(C)CC/C=C1/c2ccccc2CSc2ccccc21`, with 8.14% [at 20.6 µM] (inactive).
`CCN(CC)CCOc1ccc(-c2nc3cc(Cl)ccc3s2)cc1`: the Potency was 12.6 µM (active).
Regarding `Nc1ccc(S(=O)(=O)Nc2ncccn2)cc1`, the “activation” value was -5.42% [at 20.6 µM] (inactive).
As to `CCC(=O)c1ccc2c(c1)N(CCCN1CCN(CCO)CC1)c1ccccc1S2`, the Potency was 14.1 µM (active).
Consider `CN(C)CCC=C1c2ccccc2C(C)(C)c2ccccc21`, for which the Potency is 22.4 µM (active).
Regarding `CNC(C)CCC=C(C)C` (stereo not drawn), the “activation” value is 14.1% (inactive).
The same measure, in the same setting: next, `C[C@]12C=CC(=O)N[C@@H]1CC[C@@H]1[C@@H]2CC[C@]2(C)[C@@H](C(=O)Nc3cc(C(F)(F)F)ccc3C(F)(F)F)CC[C@@H]12`: -2.45% (inactive).
